Experimental data as given in PubChem BioAssay (NCI).
This is part of a sample that, as a whole, favours compounds with a hit. Of some 79,000 tested, about 15% had one in any assay. Rule as the data show it: active = growth inhibition above about 70%; inactive = the rest.

Columns and labels:
[1] = NCI Yeast Anticancer Drug Screen. Data for the rad50 strain (AID 155);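 also: 0% = growth of vehicle-only cultures of the same strain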; conditions: S. cerevisiae rad50 strain growth inhibition; at 50.0 µM; active compounds read high
Outline: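 Genetically altered yeast (DNA repair pathway); compound treatment; growth inhibition vs vehicle ctrl.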

[2] = NCI Yeast Anticancer Drug Screen. Data for the mec2-1 strain (AID 157); conditions: S. cerevisiae mec2-1 strain, at 50.0 µM, active compounds read high
Outline: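 mec2-1 yeast strain, carrying an alteration in DNA damage repair or cell cycle control, was exposed to compounds; growth inhibition was measured relative to vehicle-treated controls.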

[3] = NCI Yeast Anticancer Drug Screen. Data for the sgs1 mgt1 strain (AID 161);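 also: 0% = growth of cultures given vehicle only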; conditions: S. cerevisiae sgs1 mgt1 strain, at 50.0 µM, active compounds read high
Outline: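 Yeast cells carrying a defined DNA-repair defect were exposed to test compounds. Growth inhibition was measured relative to vehicle-treated controls.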

[4] = NCI Yeast Anticancer Drug Screen. Data for the cln2 rad14 strain (AID 165);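 also: 0% = growth equal to vehicle treated cultures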; conditions: S. cerevisiae cln2 rad14 strain, at 50.0 µM, active compounds read high
Outline: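 Yeast carrying cln2 and rad14 alterations (cell cycle control and DNA damage repair) were exposed to compounds. Growth inhibition was measured against vehicle-treated controls.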

[5] = NCI Yeast Anticancer Drug Screen. Data for the bub3 strain (AID 167); conditions: S. cerevisiae bub3 mutant strain, at 50.0 µM, active compounds read high
Outline: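 Yeast carrying a defined mutation is treated with each compound, and growth is compared with that of vehicle-exposed cells to give inhibition.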

[6] = NCI Yeast Anticancer Drug Screen. Data for the mlh1 rad18 strain (AID 175); conditions: S. cerevisiae mlh1 rad18 strain growth inhibition; at 50.0 µM; active compounds read high
Outline: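 Growth inhibition of the yeast strain was measured after compound exposure and expressed relative to vehicle-treated controls. The strain carries defined defects in DNA damage repair.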

Measured: growth inhibition

OC(CN(C1CCCCC1)C1CCCCC1)c1ccnc2c(Cl)cc(Cl)cc12 (stereo unspecified)
inactive: [1] -21.8% | [2] -1% | [3] 7.3% | [4] 0.6% | [5] -6.3% | [6] 18.4%

Cc1ccc(S(=O)NOCc2ccccc2)cc1 (stereo unspecified)
inactive: [1] 3.25% | [2] 16.4% | [3] 5.3% | [4] 11.4% | [5] 11.1% | [6] 51%

CCN1c2ccccc2CC(C#N)(CCN(C)C)c2ccccc21 (stereo unspecified)
inactive: [1] 1.5% | [2] 5.45% | [3] 2.65% | [4] -10.8% | [5] 6.95% | [6] -0.35%

CC(C)C/C(=N\NC(N)=O)C1=CCCCC1
inactive: [1] 10.8% | [2] 4.2% | [3] -1.15% | [4] -40.5% | [5] -0.1% | [6] 11.7%

Cc1ccc(Cc2cc(=O)[nH]c(=O)[nH]2)cc1
inactive: [1] 0.2% | [2] -8.25% | [3] -13.2% | [4] -76.5% | [5] 2.7% | [6] 5.4%

COc1cc(C)c(O)c(C/C=C(\C)CC2=C[C@@]3(C)CCC[C@@]3(C)[C@]3(CC(O)C(C)(C)O3)O2)c1 (stereo partly specified)
inactive: [1] 21.1% | [2] 6.2% | [3] -8.5% | [4] 4.75% | [5] 4.95% | [6] 10%

CC1=[N+]([O-])C2(CCCC2)N(O)C1(C)C
inactive: [1] -13.8% | [2] -0.7% | [3] 9.7% | [4] 19.5% | [5] -6.25% | [6] 12.8%

N#Cc1nc(Cc2ccccc2)oc1N
inactive: [1] 27.3% | [2] 9.2% | [3] -22% | [4] 18.4% | [5] -26.1% | [6] -22.6%

COC(=O)C(=O)C1CCc2c(ccc3c2CCCC3)C1 (stereo unspecified)
inactive: [1] 0.8% | [2] 17.4% | [3] 22.9% | [4] -8.8% | [5] 8.2% | [6] 10.2%

O=C(O)c1ccncc1C(=O)c1csc2ccccc12
inactive: [1] 7.9% | [2] 14.2% | [3] 27.1% | [4] 22.1% | [5] 30.4% | [6] 19.3%

CC(c1ccccc1)C1(C)NC(=O)NC1=O (stereo unspecified)
inactive: [1] -12.4% | [2] -24.7% | [3] -2.1% | [4] -4.1% | [5] 6.55% | [6] -10.1%

COC(=O)C1(C(=O)Nc2ccccc2)N=N1
inactive: [1] 13.7% | [2] 7.55% | [3] 2.5% | [4] 3.35% | [5] -4.45% | [6] 8.15%

COCn1c2ccc(OC(C)=O)cc2c2c(=O)oc(N(C)C)nc21
inactive: [1] -14.8% | [2] -31.6% | [3] -29.4% | [4] -5.5% | [5] -11.6% | [6] -11.7%

S=C(c1ccccc1Cl)N1CCOCC1
inactive: [1] 18.2% | [2] -22.2% | [3] 14.7% | [4] 17.1% | [5] 20.1% | [6] 13.8%

CCC1(CC)C(=O)N(C(=O)c2ccc(C)cc2)N(C(=O)c2ccc(C)cc2)C1=O
inactive: [1] 3.65% | [2] -6.1% | [3] 14.6% | [4] 18.1% | [5] 2.8% | [6] -17.3%

C=CCCCOC(C)=O
inactive: [1] 5.1% | [2] -10.9% | [3] 12.5% | [4] 4% | [5] 11.9% | [6] 1.8%

Cn1c(=O)c(Cl)c(N=[N+]=[N-])c2ccccc21
inactive: [1] 45.1% | [2] 37.4% | [3] 44% | [4] 51% | [5] 22% | [6] 30.2%

CC1=C(C(=O)NCc2ccccc2)C(c2cccc([N+](=O)[O-])c2)C(C(=O)NCc2ccccc2)=C(C)N1
inactive: [1] 19.6% | [2] 17.2% | [3] 9.05% | [4] 22.7% | [5] 19.2% | [6] 33.7%

c1ccc([Si](c2ccccc2)(c2cccs2)c2cccs2)cc1
inactive: [1] -8.35% | [2] 6.35% | [3] 12.5% | [4] 7.85% | [5] 3.6% | [6] 26%

CCCC(C)C1(CC)NC(C)(C)CC(C)O1 (stereo unspecified)
inactive: [1] 2.75% | [2] 0.8% | [3] -5.75% | [4] -29.4% | [5] 4.9% | [6] 1.2%

CCCCc1c(O)c2c(=O)n(C)c(=O)n3c4ccccc4n(c1=O)c23
inactive: [1] -1.55% | [2] -9.7% | [3] -1% | [4] -22.1% | [5] -0.3% | [6] 10.8%
